Screening data deposited in PubChem by National Center for Advancing Translational Sciences (NCATS).
GLP1R inv ag – acts as inverse agonist at human GLP-1 receptor; P43220; HEK293 GLP-1R CRE-luciferase, luminescence, 24 h; GLP-1R form is constitutively active; Potency, µM (top dose mostly 38.3 µM), inactives show at the highest dose activity change, negative = inhibition, most hits filed as inhibitors; 1.6% of 410,000 active; AID 624417; note: % is set by controls: 0 for no effect and ±100 for the full control effect; nearly all actives have a fitted effect of over 55% in size
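Luminescence readout: a drop in cAMP-driven luciferase signal flags inverse agonism at a constitutively active GLP-1R stably expressed in HEK293. Compound exposure lasted 24 hr at 37 deg C, 5% CO2.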
HEK293 tox – cytotoxicity in counter-screen for GLP-1R inverse agonists; 0.13% of 410,000 active; HEK293 cAMP-luciferase reporter cells, luminescence, 24 h; Potency, µM (highest dose often 38.3 µM), inactives show at the top dose activity change, negative = inhibition, hits mostly inhibitors;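 note: loss of luciferase light is scored as toxicity; % is set by controls: 0 for no effect and ±100 for the full control effect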
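Compound-treated cells are incubated 24 hr at 37 deg C under 5% CO2 after a 12 hour attachment period, then luciferase detection reagent is added and luminescence is measured following 12 min at room temperature; lowered signal indicates toxicity.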
PTHR1 ag – PTHR1 (human) receptor agonism; Q03431; HEK293 GP2 PTHR1 cells, GloSensor cAMP luminescence, 1 h; Potency, µM (doses to about 115 µM), without a hit: at the highest dose activation, usual class: activators; 0.075% of 410,000 active; note: nearly all actives have a fitted effect of over 55% in size
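HEK-293-derived GP2 cells expressing PTHR1 and a GloSensor cAMP reporter, 3,000/well, plated overnight, given luciferin plus IBMX (each 0.5 mM as added) for 1 h at 37 °C, then compound for 1 h at 37 °C. Luminescence was read after 15 min at room temperature.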
GLP1R ag – GLP-1 receptor (human) agonism; Potency, µM (titrated, usually from 45.6 µM), for the others: at the highest dose activation, hits mostly activators; P43220; HEK293 GLP-1R CRE-luciferase, luminescence, 4-6 h; cells express a hypersensitive GLP-1R form; 0.007% of 380,000 active; note: % of control where 0% means no effect
An asterisk follows results filed as active; i = inactive; ? = inconclusive; · = no result given; [ ] = another dose, or the depositor's remark. Compounds with a hit are over-represented: about 1.7% of the library has one in this group of screens. Calls come from the whole dose curve; as a rule, active = well fitted curve in the direction sought with a large enough effect; inconclusive = small, poorly fitted or top-dose-only effect, or another doubt; inactive = no such curve, though single readings can be large; an effect the other way counts as inactive or inconclusive. Potency is the fitted concentration of half-maximal effect.

SMILES	GLP1R inv ag	HEK293 tox	PTHR1 ag	GLP1R ag
CC(=O)Oc1ccc2c(C)c(CC(=O)N3CCN(C(=O)C4COc5ccccc5O4)CC3)c(=O)oc2c1C (centres undefined)	-14%	i	-19%	5%
CO/N=C(/CNC(=O)c1cccc(Cl)c1)c1ccc(Cl)cc1	11µM*	28%	i	1%
CCC(CC)NC(=O)CON=C1c2ccccc2-c2ccccc21	8.9µM*	5%	-9%	14%
O=C(CNC(=O)c1ccco1)N=Nc1c(O)[nH]c2ccc([N+](=O)[O-])cc12	7%	?	15%	8%
CC(=O)c1ccc(NC(=O)c2cnn3ccccc23)cc1	2.5µM*	-6%	-31%	-6%
COCCn1ccc2c(OCC(=O)Nc3cccc(OC)c3)cccc2c1=O	8%	-1%	i	·
COc1ccc(C2c3c(n(C)c4ccccc34)C(=O)N2CC(=O)Nc2cccc(Cl)c2)cc1 (centres undefined)	?	1%	0%	·
CC(C)(C)NCC(O)COc1c(F)cc(Br)cc1F (centres undefined)	-1%	-3%	i	7%
C[C@H](/C=C/[C@H](C)C(C)(C)O)[C@H]1CC[C@H]2/C(=C/C=C3C[C@@H](O)C[C@H](O)C3)CCC[C@]12C	·	·	·	0%
Fc1cccc(C2NN=C(c3ccccc3)S2)c1 (centres undefined)	3%	1%	?	9%
CC(C)CN(CC(C)C)C(=O)c1cccc(S(=O)(=O)N2CCc3ccccc32)c1	?	?	-7%	6%
Cc1ccc2c(c1C)-c1c(ccc(C)c1C)C(=O)C2=O	0.79µM*	?	-35%	-5%
C=CCNC(=O)c1c(CSc2ccc(Cl)cc2)noc1C(=O)NCc1ccccc1	7.9µM*	2%	-4%	2%
Cc1ccccc1OCC(=O)N1N=C(C(F)(F)F)CC1(O)C(C)(C)C (centres undefined)	8.9µM*	?	i	-19%
Cc1ccn2c(c1)nc(=O)c1cc(S(=O)(=O)N3CCCCC3)c(Cl)cc12	12%	3%	i	-2%
CCCCCOc1ccc(C2SC(=O)NC2=O)cc1OCC (centres undefined)	·	·	·	-2%
O=C1c2ccccc2C2(c3cc(C(F)(F)F)cc(C(F)(F)F)c3)NCCN12 (centres undefined)	10µM*	-15%	i	20%
COc1ccccc1OCC(=O)NNC(=O)C1CCN(c2ncnc3sc(C)c(C)c23)CC1	?	-16%	-34%	-5%
CN1CCN(S(=O)(=O)c2ccc(N(C)Cc3ccc(OC(F)F)cc3)c([N+](=O)[O-])c2)CC1	10µM*	-24%	-31%	-1%
CCOc1ccc(/C=C/C(O)=C2/C(=O)N(C)C3(C)CC2c2ccccc2O3)cc1OC (centres undefined)	3.2µM*	-5%	-35%	10%
Clc1ccc(CSc2nnc(-c3ccc4c(c3)OCO4)o2)cc1	-23%	-8%	-18%	-17%
COc1ccc(-c2ccc(/C=N/NC(=O)Cc3nnc(N)s3)o2)cc1Cl	11µM*	-44%	-5%	-4%
Cc1[nH]c2ccccc2c1C(c1ccccc1)c1ccc(Cl)s1 (centres undefined)	10µM*	-13%	-97%	·
CC(=O)Nc1ccc(S(=O)(=O)NC2CCCCCC2)cc1	13%	-2%	i	8%
COc1ccc(NC(=O)C2CCCN(S(=O)(=O)c3cccs3)C2)cc1OC (centres undefined)	-6%	-5%	?	3%
SMILES	GLP1R inv ag	HEK293 tox	PTHR1 ag	GLP1R ag
Cc1ccc(C)c(S(=O)(=O)/N=C(/Nc2ccccc2)c2ccccc2)c1	10µM*	-2%	-24%	12%
C/C(=N\Nc1ccc(F)cc1F)c1ccc(Br)s1	13µM*	2%	-7%	15%
CCN(CC)CCCC(C)Nc1nccc2c(Cl)cccc12 (centres undefined)	4.5µM*	?	-7%	-5%
COc1ccc(C(OCC(O)CNC(C)c2ccccc2)c2ccc(OC)cc2)cc1 (centres undefined)	10µM*	?	19%	9%
Cc1ccc(NS(=O)(=O)c2cc(NC(=O)c3ccc4c(c3)NC(=O)CS4)ccc2Cl)c(C)c1	2.5µM*	?	-90%	-3%
O=C(Nc1ccccc1C(=O)Nc1nnc(C(F)(F)F)s1)c1ccccc1	?	3.2µM*	-40%	-6%
